Data taken from PubChem BioAssay (Tox21).
Results filed as inconclusive are left out. Calls of active or inactive are those of the source. Unless noted, calls come from the whole dose curve; as a rule, active = well fitted curve in the direction sought with a large enough effect in the repeat runs; inconclusive = weak or mixed curves; inactive = no such curve, though single readings can be large; an effect the other way counts as inactive or inconclusive.

Tests used:
[1] = qHTS assay to identify small molecule agonists of the RXR signaling pathway - cell viability counter screen (AID 1159529);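 note: HEK 293T cells carrying an RXR-alpha UAS beta-lactamase reporter; series mostly up to about 77 µM; nearly all actives have a fitted effect of over 50% in size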
In short: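 Viability read-out for the RXR-alpha agonist qHTS: luminescent CellTiter-Glo signal after 30 min at RT. HEK 293T bla reporter cells, 2% charcoal-stripped FBS, 16 hr compound incubation; tetraoctyl ammonium bromide as cytotoxic control.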

[2] = qHTS assay to identify small molecule antagonists of the retinoid acid receptor (RAR) signaling pathway - cell viability counter screen (AID 1159551); note: nearly all actives have a fitted effect of over 35% in size
In short: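 Measured by luminescent ATP detection, viability reflects C3RL4 cells treated 6 h at 37 C with test chemicals in the presence of 1 uM (final) retinol.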

[3] = qHTS assay to identify small molecule antagonists of the retinoic acid receptor (RAR) signaling pathway (AID 1159552; note: nearly all actives have a fitted effect of over 50% in size; note: potency is the fitted concentration of half-maximal effect)
In short: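 Using a RARE-driven luciferase construct in C3RL4 cells, retinol at 1 uM final provided the agonist stimulus while compounds were co-applied. After 6 hours at 37 C, luminescence was recorded to flag inhibitors of retinol signaling.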

[4] = qHTS assay to identify small molecule antagonists of the estrogen related receptor (ERR) signaling pathway (AID 1224819; note: series mostly up to about 46 µM; nearly all actives have a fitted effect of over 50% in size)
In short: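 Compounds dissolved in DMSO were pin-transferred onto ERR cells that had been plated 6 h earlier, and cells were then incubated 18 h at 37 C; signal was luciferase luminescence via One-Glo.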

[5] = qHTS assay to identify small molecule agonists of the estrogen related receptor (ERR) signaling pathway (AID 1224820)
In short: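 After 6 h plating (2,000 cells/well) and 18 h compound treatment at 37 C, ERR cells were lysed with One-Glo and luminescence read after 30 min at room temperature.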

[6] = system: estrogen-related receptor alpha (ERRalpha) with PGC-1alpha coactivator, human; assay: qHTS assay to identify small molecule antagonists of the estrogen related receptor signaling pathway with the pleiotropic PPARgamma coactivator (PGC) (AID 1224821; calls by dose curve;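 note: series mostly up to about 46 µM; lower luminescence signal means antagonism of PGC/ERR signalling; nearly all actives have a fitted effect of over 50% in size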)
In short: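 Luminescence from One-Glo luciferase reagent (30 min, room temperature) measured after 18 h compound treatment at 37 °C. Cells carry the PGC/ERR reporter and were seeded 6 h prior to dosing.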

[7] = qHTS assay to identify small molecule agonists of the estrogen related receptor signaling pathway with the pleiotropic PPARgamma coactivator (PGC) (AID 1224823)
In short: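 Luminescence from One-Glo reagent (30 min, room temperature) was read after 18 h compound treatment at 37 C of PGC/ERR cells plated 6 h beforehand; compounds delivered in DMSO by pin tool.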

[8] = qHTS assay to identify small molecule antagonists of the estrogen related receptor (ERR) signaling pathway from Tox21 library - cell viability counter screen (AID 1224834); note: nearly all actives have a fitted effect of over 30% in size; note: potency is the fitted concentration of half-maximal effect
In short: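 Seeded ERR cells were rested 6 h at 37 C/5% CO2 before compounds, positive and negative controls or DMSO were added. Incubation continued for 17.5 h, and viability was then quantified by CellTiter-Fluor fluorescence.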

[9] = target: Luciferin 4-monooxygenase (Photinus pyralis) (UniProt P08659); assay: qHTS assay to identify small molecule inhibitors of firefly luciferase (AID 1224835); note: series mostly up to about 120 µM; nearly all actives have a fitted effect of over 25% in size
In short: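 Biochemical qHTS: compounds run as interplate titrations against purified firefly enzyme, with D-luciferin and ATP each at its KM concentration. Light output recorded by CCD imaging.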

[10] = qHTS assay to identify small molecule agonists of the constitutive androstane receptor (CAR) signaling pathway - cell viability counter screen (AID 1224836); note: series mostly up to about 92 µM; nearly all actives have a fitted effect of over 45% in size
In short: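 Multiplexed viability check: HepG2-CYP2B6-hCAR cells, 15-point compound dosing, 0.75 uM PK11195 final, 23 h at 37 C, CellTiter-Fluor fluorescence.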

[11] = target: Nuclear receptor subfamily 1 group I member 3 (Homo sapiens) (UniProt Q14994); assay: qHTS assay to identify small molecule antagonists of the constitutive androstane receptor (CAR) signaling pathway (AID 1224838);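 note: HepG2 cells stably expressing hCAR with CYP2B6 luciferase reporter stimulated by CITCO; nearly all actives have a fitted effect of over 40% in size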; note: potency is the fitted concentration of half-maximal effect
In short: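 Human hepatoma HepG2 cells expressing hCAR and a CYP2B6 promoter (2.2 kb) luciferase construct; compound titration (15 points) with 50 nM CITCO final, 24 h at 37 C/5% CO2; luminescence via ONE-Glo after 30 min at room temperature.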

[12] = target: Nuclear receptor subfamily 1 group I member 3 (Homo sapiens) (UniProt Q14994); assay: qHTS assay to identify small molecule agonists of the constitutive androstane receptor (CAR) signaling pathway (AID 1224839);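 note: HepG2 cells stably carrying human CAR and a CYP2B6 luciferase reporter; series mostly up to about 92 µM; nearly all actives have a fitted effect of over 15% in size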
In short: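 Using human hepatoma HepG2 cells engineered with hCAR and a CYP2B6-2.2kb reporter, 15-concentration compound series were incubated 24 h alongside PK11195 at 0.75 uM final, with luminescence quantified afterwards.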

[13] = qHTS assay to identify small molecule antagonists of the estrogen related receptor signaling pathway with the pleiotropic PPARgamma coactivator (PGC) from Tox21 10K library (AID 1224841; call rule not given here)
In short: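 Test chemicals dissolved in DMSO were applied to pre-incubated (6 h) PGC/ERR cells at 2,000 cells/well for an 18 h, 37 C treatment; reporter luminescence was then read using One-Glo.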

[14] = qHTS assay to identify small molecule agonists of the estrogen related receptor signaling pathway with the pleiotropic PPARgamma coactivator (PGC) from Tox21 10K library (AID 1224842); note: nearly all actives have a fitted effect of over 15% in size
In short: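 PGC/ERR reporter cell line, 2,000 cells per well, incubated 6 h at 37 C before 23 nL compound in DMSO was added. After 18 h at 37 C, One-Glo luminescence read following 30 min at room temperature.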

[15] = target: Thyrotropin receptor (Homo sapiens) (UniProt P16473); assay: qHTS assay to identify small molecule agonists of the thyroid stimulating hormone receptor (TSHR) signaling pathway (AID 1224843; calls by dose curve; note: nearly all actives have a fitted effect of over 45% in size)
In short: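 Agonist-mode screen: TSHR HEK293 cells received test chemicals for half an hour at room temperature, then HTRF cAMP detection reagents for one hour prior to fluorescence measurement. Each chemical ran as a 15-concentration series, triplicated.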

[16] = qHTS assay to identify small molecule agonists of the retinoic acid receptor (RAR) signaling pathway (AID 1159553)
In short: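 6 hr compound exposure (DMSO vehicle) of overnight-plated C3RL4 RARE-luc cells at 37 C; luminescence quantified after 30 min RT with luciferase reagent.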

[17] = qHTS assay to identify small molecule antagonists of the constitutive androstane receptor (CAR) signaling pathway - cell viability counter screen (AID 1224837); note: series mostly up to about 92 µM; nearly all actives have a fitted effect of over 45% in size
In short: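 To flag cytotoxic false antagonists, HepG2 hCAR/CYP2B6-2.2kb cells were treated 23 hr with 15-concentration compound series and 50 nM CITCO at 37 C/5% CO2; CellTiter-Fluor fluorescence was the measured end point.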

[18] = qHTS assay to identify small molecule antagonists of the estrogen related receptor signaling pathway with the pleiotropic PPARgamma coactivator (PGC) from Tox21 10K library - cell viability counter screen (AID 1224840; active = well fitted cell-killing curve with a large enough effect in the repeat runs, not every such curve was filed as active; note: nearly all actives have a fitted effect of over 40% in size)
In short: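 Seeded PGC/ERR cells (2,000/well, 6 h, 37 C/5% CO2) get compound by pin tool; 17.5 h incubation at 37 C; CellTiter-Fluor added, 30 min, fluorescence measured.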

[19] = qHTS assay to identify small molecule antagonists of the estrogen related receptor signaling pathway with the pleiotropic PPARgamma coactivator (PGC) cell viability counter screen (AID 1224822; note: series mostly up to about 46 µM)
In short: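 Counter screen for cell viability: PGC/ERR cells, 6 h pre-incubation after plating, 17.5 h compound exposure at 37 C, fluorescence from CellTiter-Fluor after 30 min.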

[20] = qHTS assay to identify small molecule agonists of the hypoxia (HIF-1) signaling pathway - cell viability counter screen (AID 1224844; calls by dose curve; note: nearly all actives have a fitted effect of over 50% in size)
In short: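 HRE-bla ME-180; 0.5% dFBS; cpd 17 h, 37C, 5% CO2; CellTiter-Glo lum., 30 min RT, post-FRET read, same wells.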
% is set by controls: 0 for no effect and ±100 for the full control effect.

Nuclear receptor subfamily 1 group I member 3 (Homo sapiens), sequence (Q14994 whole entry, looked up): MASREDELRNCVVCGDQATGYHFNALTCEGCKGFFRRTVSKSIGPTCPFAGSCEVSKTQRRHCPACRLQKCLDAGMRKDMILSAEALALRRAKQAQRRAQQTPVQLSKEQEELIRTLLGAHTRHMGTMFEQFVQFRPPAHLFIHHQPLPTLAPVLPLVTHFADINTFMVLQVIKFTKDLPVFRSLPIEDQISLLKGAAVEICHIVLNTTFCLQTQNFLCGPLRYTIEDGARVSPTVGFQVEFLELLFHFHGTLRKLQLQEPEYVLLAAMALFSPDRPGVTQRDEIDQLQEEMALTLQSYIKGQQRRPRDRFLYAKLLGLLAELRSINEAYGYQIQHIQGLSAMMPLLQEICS
Luciferin 4-monooxygenase (Photinus pyralis), sequence (P08659 whole entry, looked up): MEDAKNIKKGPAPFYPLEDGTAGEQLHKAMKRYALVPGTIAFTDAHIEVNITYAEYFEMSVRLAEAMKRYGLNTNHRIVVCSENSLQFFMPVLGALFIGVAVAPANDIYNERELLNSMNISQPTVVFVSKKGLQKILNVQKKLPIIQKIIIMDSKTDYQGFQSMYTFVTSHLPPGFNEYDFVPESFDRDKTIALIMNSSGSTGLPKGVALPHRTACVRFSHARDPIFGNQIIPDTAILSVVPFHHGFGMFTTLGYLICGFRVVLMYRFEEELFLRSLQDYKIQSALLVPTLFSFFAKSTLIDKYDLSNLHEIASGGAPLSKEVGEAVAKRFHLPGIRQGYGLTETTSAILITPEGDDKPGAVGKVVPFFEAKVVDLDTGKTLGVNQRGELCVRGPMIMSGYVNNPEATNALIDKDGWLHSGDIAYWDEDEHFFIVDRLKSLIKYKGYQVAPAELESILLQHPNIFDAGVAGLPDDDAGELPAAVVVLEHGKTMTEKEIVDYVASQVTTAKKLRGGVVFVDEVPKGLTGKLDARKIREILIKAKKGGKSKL
Thyrotropin receptor (Homo sapiens), sequence (P16473 whole entry, looked up): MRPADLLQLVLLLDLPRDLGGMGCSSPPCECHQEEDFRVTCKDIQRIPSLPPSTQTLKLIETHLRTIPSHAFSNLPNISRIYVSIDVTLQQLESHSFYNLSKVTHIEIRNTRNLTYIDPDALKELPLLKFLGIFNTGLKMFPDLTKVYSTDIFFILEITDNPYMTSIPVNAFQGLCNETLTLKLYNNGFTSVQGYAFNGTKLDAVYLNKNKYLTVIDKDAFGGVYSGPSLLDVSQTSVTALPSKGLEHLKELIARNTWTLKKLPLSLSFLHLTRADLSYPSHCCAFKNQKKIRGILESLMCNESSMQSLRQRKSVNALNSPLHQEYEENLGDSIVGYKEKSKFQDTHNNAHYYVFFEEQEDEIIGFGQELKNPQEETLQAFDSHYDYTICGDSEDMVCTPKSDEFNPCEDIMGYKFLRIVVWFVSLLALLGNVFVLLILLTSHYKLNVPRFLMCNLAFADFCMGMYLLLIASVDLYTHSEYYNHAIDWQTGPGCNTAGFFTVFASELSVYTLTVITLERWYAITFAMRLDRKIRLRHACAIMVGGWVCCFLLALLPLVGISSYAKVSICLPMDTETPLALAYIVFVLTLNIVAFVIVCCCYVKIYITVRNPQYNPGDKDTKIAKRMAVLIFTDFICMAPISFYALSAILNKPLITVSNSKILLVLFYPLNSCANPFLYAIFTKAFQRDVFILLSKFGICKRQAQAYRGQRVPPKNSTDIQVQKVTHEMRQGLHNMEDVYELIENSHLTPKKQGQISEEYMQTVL

COc1cc(C(=O)OCCCN2CCCN(CCCOC(=O)c3cc(OC)c(OC)c(OC)c3)CC2)cc(OC)c1OC
active: Potency [3] 13.3 µM | Potency [8] 23.7 µM
inactive: Potency [1] | Potency [2] | Potency [4] | outcome [5] | Potency [6] | outcome [7] | Potency [9] | Potency [10] | Potency [11] | Potency [12] | Potency [13] | Potency [14] | Potency [15]

O=S(c1cc(Cl)cc(Cl)c1O)c1cc(Cl)cc(Cl)c1O
inactive: Potency [1] | Potency [2] | Potency [3] | Potency [16] | Potency [8] | Potency [10] | Potency [17] | Potency [11] | Potency [12] | Potency [18] | Potency [13] | Potency [14]

NC(N)=NCCC[C@H](N)C(=O)O
inactive: activity change, negative = cytotoxicity [1] 6.89% [at 6.97 µM] | activity change, negative = cytotoxicity [2] -0.0145% [at 8.39 µM] | activity, negative = inhibition [3] 5.45% [at 8.39 µM] | Potency [4] | outcome [5] | Potency [6] | outcome [19] | outcome [7] | viability change, negative = cytotoxic [8] 3.84% [at 8.39 µM] | activity change, negative = inhibition [9] 0.418% [at 10.5 µM] | viability change, negative = cytotoxic [10] 0.813% [at 8.39 µM] | activity change, negative = cytotoxicity [17] -4.98% [at 8.39 µM] | viability change, negative = cytotoxic [18] -6.77% [at 8.39 µM] | activity, negative = inhibition [13] -5.77% [at 8.39 µM] | activation [15] -0.151% [at 8.39 µM] | activity change, negative = cytotoxicity [20] -0.141% [at 6.97 µM]

O=C(O)CC(=O)C(=O)O
inactive: Potency [1] | Potency [2] | Potency [3] | Potency [16] | Potency [8] | Potency [10] | Potency [17] | Potency [18] | Potency [15] | Potency [20]

CCCCC
inactive: Potency [1] | Potency [2] | Potency [3] | Potency [16] | Potency [8] | Potency [10] | Potency [17] | Potency [18] | Potency [15] | Potency [20]

OC(C#CCN1CCCC1)(c1ccccc1)c1ccccc1
inactive: Potency [1] | Potency [2] | Potency [3] | Potency [16] | Potency [8] | Potency [9] | Potency [10] | Potency [17] | Potency [18] | Potency [15] | Potency [20]

CC(COCCO)OCCO (stereo not given)
inactive: Potency [1] | Potency [2] | Potency [3] | Potency [16] | Potency [8] | Potency [9] | Potency [10] | Potency [17] | Potency [18] | Potency [15] | Potency [20]

O=P(O)(OCc1ccccc1)OCc1ccccc1
inactive: Potency [1] | Potency [2] | Potency [3] | Potency [16] | Potency [8] | Potency [9] | Potency [10] | Potency [17] | Potency [18] | Potency [15] | Potency [20]

COc1cc2nc(Cl)nc(N)c2cc1OC
inactive: Potency [1] | Potency [2] | Potency [3] | Potency [16] | Potency [8] | Potency [10] | Potency [17] | Potency [11] | Potency [12] | Potency [18] | Potency [20]

OC(CN1CCC(Cc2ccc(F)cc2)CC1)c1ccc(Cl)cc1 (stereo not given)
inactive: Potency [1] | Potency [2] | Potency [3] | outcome [19] | Potency [8] | Potency [12] | Potency [20]
active: Potency [11] 23.7 µM
